PubChem BioAssay (Tox21)
Values joined by “and” are separate entries in the source; they are usually repeats but may differ in a detail not shown here. Equal values may be shown once. Results filed as inconclusive are left out. A call without a number means that no potency is given here. Where a structure was tested more than once in an assay, its records may differ in their call. Active and inactive are the calls of the source. Unless noted, calls follow the shape of the full dose curve.

What was measured:
[1] = Nuclear factor erythroid 2-related factor 2/antioxidant responsive element (Nrf2/ARE) small molecule agonists: qHTS cell viability counter screen in human keratinocytes (AID 1919968; active = well fitted cell-killing curve with a large enough effect in the repeat runs; also: nearly all actives have a fitted effect of over 55% in size; also: potency is read from the fitted curve at half-maximal effect)
Outline: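 Fluorescence read-out from CellTiter-Fluor after 1 h at 37 C. Wells held HaCaT-derived ARE-luciferase reporter cells (1,500/well) treated 23 h with DMSO-dissolved compounds. Run in the same wells as the luciferase agonist read.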

[2] = Nuclear factor erythroid 2-related factor 2/antioxidant responsive element (Nrf2/ARE) small molecule agonists: luciferase reporter gene qHTS assay in human keratinocytes (AID 1919969); also: nearly all actives have a fitted effect of over 35% in size; also: potency is read from the fitted curve at half-maximal effect
[3] = biological target: Gonadotropin-releasing hormone receptor (Homo sapiens) (UniProt P30968); test: Human gonadotropin-releasing hormone receptor (GnRHR) small molecule agonists, calcium flux assay in GnRHR-HEK293 cells (AID 1920063); also: nearly all actives have a fitted effect of over 35% in size
Gonadotropin-releasing hormone receptor (Homo sapiens), sequence (P30968 whole entry, looked up): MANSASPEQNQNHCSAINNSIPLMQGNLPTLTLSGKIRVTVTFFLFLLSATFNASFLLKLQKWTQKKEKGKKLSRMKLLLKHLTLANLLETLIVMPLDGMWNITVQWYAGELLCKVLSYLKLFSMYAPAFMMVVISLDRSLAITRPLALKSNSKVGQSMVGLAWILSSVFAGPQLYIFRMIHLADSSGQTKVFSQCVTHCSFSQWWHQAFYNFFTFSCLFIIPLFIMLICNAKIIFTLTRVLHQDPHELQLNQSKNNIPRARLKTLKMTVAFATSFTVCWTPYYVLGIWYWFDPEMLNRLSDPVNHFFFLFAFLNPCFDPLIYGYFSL
Outline: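 Calcium-dye fluorescence, Ex/Em=480/540, recorded every 1 sec over 3 min after compound addition to GnRHR-HEK293 cells. Cells had been seeded 18 hours earlier and dye-loaded for 1 hour at 37 C. Fifteen concentrations, triplicates.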

[4] = G protein-coupled receptor (GPCR) small molecule agonists, calcium flux assay: HEK293 wild type cell line counter screen (AID 1920065)
Outline: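 Agonist mode; 18 h seeding at 37 C, 1 h dye load at 37 C; compounds pinned from DMSO, ATP as positive control; kinetic fluorescence 480/540 nm, 3 min, 1 s reads; 15 concentrations, triplicate.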

[5] = p53 small molecule agonists, cell-based qHTS assay with human liver microsomes (AID 1963577);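 also: p53 response element beta-lactamase reporter cells with liver microsomes plus NADPH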
Outline: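 With metabolic activation: human liver microsomes (0.5 mg/mL final) plus NADPH (0.5 mg/mL final) added alongside compounds to p53RE-bla cells; 16 h 37 C exposure; beta-lactamase read by LiveBLAzer fluorescence.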

[6] = p53 small molecule agonists, cell-based qHTS assay with rat liver microsomes (AID 1963578)
Outline: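 Metabolic activation by rat liver microsomes and NADPH, each 0.5 mg/mL final, added right after compounds to p53RE-bla reporter cells (4,000/well, plated 5 h earlier). 16 h at 37 C, then LiveBLAzer substrate for 2 h at room temperature in the dark; fluorescence read-out.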

[7] = p53 small molecule agonists, cell-based qHTS assay with human liver microsomes: qHTS cell viability counter screen (AID 1963579); also: nearly all actives have a fitted effect of over 45% in size
Outline: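 Metabolic activation used human liver microsomes and NADPH, both 0.5 mg/mL final, over 16 hours at 37 C on p53RE-bla cells (4,000/well). Cytotoxicity measured by CellTiter-Glo luminescence, 30 min at room temperature.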

[8] = p53 small molecule agonists, cell-based qHTS assay with rat liver microsomes: qHTS cell viability counter screen (AID 1963580); also: nearly all actives have a fitted effect of over 45% in size; also: potency is read from the fitted curve at half-maximal effect
Outline: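 Luminescent ATP readout (CellTiter-Glo, 30 min at room temperature) reports viability of p53RE-bla HCT-116 cells after 16 h at 37 C with test compounds under metabolic activation by rat liver microsomes and NADPH at 0.5 mg/mL final each.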

[9] = p53 small molecule agonists, cell-based qHTS assay: qHTS cell viability counter screen (AID 1963581); also: nearly all actives have a fitted effect of over 45% in size; also: potency is read from the fitted curve at half-maximal effect
Outline: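 Cytotoxicity read-out: ATP-based luminescence (CellTiter-Glo, 30 min RT) measured in the same wells as the p53 reporter assay, HCT-116 p53RE-bla cells, 16 h compound exposure at 37 C.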

[10] = p53 small molecule agonists, cell-based qHTS assay (AID 1963582; active = well fitted activation curve with a large enough effect in the signal ratio in the repeat runs, not every such curve was filed as active; the % refers to the signal ratio)
Outline: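 Fluorescence intensity read-out of a beta-lactamase reporter under a p53 response element. Cells were exposed to DMSO-dissolved compounds for 16 h at 37 C, then developed with FRET substrate for 2 h at RT.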

[11] = biological target: 5-hydroxytryptamine receptor 2A (Homo sapiens) (UniProt P28223); test: 5-hydroxytryptamine receptor 2A (HTR2A) small molecule antagonists, cell-based qHTS assay (AID 1963586); also: nearly all actives have a fitted effect of over 45% in size
5-hydroxytryptamine receptor 2A (Homo sapiens), sequence (P28223 whole entry, looked up): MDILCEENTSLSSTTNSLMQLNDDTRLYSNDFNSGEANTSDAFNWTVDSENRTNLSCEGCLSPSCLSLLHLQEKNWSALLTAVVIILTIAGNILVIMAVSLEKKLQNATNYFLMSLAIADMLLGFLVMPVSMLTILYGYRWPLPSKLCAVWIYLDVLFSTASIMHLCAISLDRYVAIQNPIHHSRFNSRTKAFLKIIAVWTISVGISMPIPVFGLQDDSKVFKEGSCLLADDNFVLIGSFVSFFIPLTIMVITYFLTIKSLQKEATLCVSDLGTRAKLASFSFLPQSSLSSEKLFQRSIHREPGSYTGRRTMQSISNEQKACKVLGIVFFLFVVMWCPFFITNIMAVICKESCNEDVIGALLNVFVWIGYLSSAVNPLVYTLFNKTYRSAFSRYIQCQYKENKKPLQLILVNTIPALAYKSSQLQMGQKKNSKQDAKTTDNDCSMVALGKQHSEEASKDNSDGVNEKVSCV
Outline: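 CHO cells stably expressing human HTR2A were plated for 18 h at 37 C, then loaded with calcium dye for 1 h. Compounds were preincubated 5 min at room temperature before DOI (4 nM solution) was added. Kinetic fluorescence was read for 3 min.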

[12] = biological target: 5-hydroxytryptamine receptor 2A (Homo sapiens) (UniProt P28223); test: 5-hydroxytryptamine receptor 2A (HTR2A) small molecule agonists, cell-based qHTS assay (AID 1963587); also: nearly all actives have a fitted effect of over 30% in size
Outline: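 HTR2A-CHO cells, plated 18 h at 37 C/5% CO2, dye-loaded 1 h at 37 C; compounds in DMSO added by pin tool (agonist mode). Intracellular calcium flux read as kinetic fluorescence on FDSS over 2 min at 1 s intervals.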

[13] = biological target: Muscarinic acetylcholine receptor M1 (Homo sapiens) (UniProt P11229); test: Cholinergic receptor muscarinic 1 (CHRM1) small molecule antagonists, cell-based qHTS assay (AID 1963588); also: nearly all actives have a fitted effect of over 40% in size; also: potency is read from the fitted curve at half-maximal effect
Muscarinic acetylcholine receptor M1 (Homo sapiens), sequence (P11229 whole entry, looked up): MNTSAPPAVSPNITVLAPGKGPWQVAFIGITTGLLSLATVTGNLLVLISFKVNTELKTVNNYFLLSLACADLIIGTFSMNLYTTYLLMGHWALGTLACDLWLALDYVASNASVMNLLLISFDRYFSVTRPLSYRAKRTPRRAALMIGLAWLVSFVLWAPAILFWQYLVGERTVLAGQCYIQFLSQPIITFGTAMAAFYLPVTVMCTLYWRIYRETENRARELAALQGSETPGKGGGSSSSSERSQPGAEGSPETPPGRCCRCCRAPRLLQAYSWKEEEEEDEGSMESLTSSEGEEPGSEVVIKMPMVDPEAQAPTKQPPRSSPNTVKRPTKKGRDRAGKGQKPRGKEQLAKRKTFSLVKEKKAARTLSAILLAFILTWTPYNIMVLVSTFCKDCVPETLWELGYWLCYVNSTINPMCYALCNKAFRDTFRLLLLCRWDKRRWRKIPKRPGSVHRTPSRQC
Outline: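 Compounds were tested at 15 concentrations in three independent runs. Dye-loaded CHRM1-CHO cells were exposed 5 min at room temperature before stimulation by acetylcholine added at 50nM. Intracellular calcium was read kinetically on FDSS for 3 min.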

[14] = biological target: Muscarinic acetylcholine receptor M1 (Homo sapiens) (UniProt P11229); test: Cholinergic receptor muscarinic 1 (CHRM1) small molecule agonists, cell-based qHTS assay (AID 1963589); also: nearly all actives have a fitted effect of over 35% in size
Outline: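 Calcium flux read-out: kinetic fluorescence at 1 sec intervals after pin-tool compound addition to dye-loaded CHRM1-CHO cells (human M1). Agonist mode; 15 concentrations tested in triplicate independent runs.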

[15] = cAMP Responsive Elements (CRE) small molecule agonists, cell-based qHTS assay (AID 1963590)
Outline: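 Beta-lactamase reporter readout: LiveBLAzer B/G FRET substrate, 2 h at room temperature, added after 3 h compound treatment of CRE-bla HEK 293T cells at 37 C/5% CO2.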

[16] = cAMP Responsive Elements (CRE) small molecule antagonists, cell-based qHTS assay (AID 1963591; active = well fitted inhibition curve with a large enough effect in the signal ratio in the repeat runs, not every such curve was filed as active; the % refers to the signal ratio)
Outline: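 HEK293T CRE-bla; 18 h preincubation; compound pin-transfer; NKH477 0.25 uM final, 3 h, 37 C; LiveBLAzer FRET substrate 2 h RT.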

[17] = biological target: Beta-2 adrenergic receptor (Homo sapiens) (UniProt P07550); test: Adrenergic beta2 receptor (ADRB2) small molecule antagonists, cell-based qHTS assay (AID 1963592); also: series mostly up to about 92 µM; nearly all actives have a fitted effect of over 50% in size
Beta-2 adrenergic receptor (Homo sapiens), sequence (P07550 whole entry, looked up): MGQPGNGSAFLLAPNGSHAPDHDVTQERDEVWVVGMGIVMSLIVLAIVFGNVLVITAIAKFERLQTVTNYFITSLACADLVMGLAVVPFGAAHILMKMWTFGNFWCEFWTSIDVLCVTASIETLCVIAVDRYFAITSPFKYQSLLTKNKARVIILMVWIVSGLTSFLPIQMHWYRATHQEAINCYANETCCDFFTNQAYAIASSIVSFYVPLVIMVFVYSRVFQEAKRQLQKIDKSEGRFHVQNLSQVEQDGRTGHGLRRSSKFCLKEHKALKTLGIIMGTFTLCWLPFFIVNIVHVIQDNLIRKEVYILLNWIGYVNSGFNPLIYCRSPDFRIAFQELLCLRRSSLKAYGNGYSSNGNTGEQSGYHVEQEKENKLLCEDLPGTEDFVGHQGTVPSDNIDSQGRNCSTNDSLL
Outline: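 Assay format: CHO-ADRB2 cells, 18-20hr seeding at 37C/5% CO2, then compound plus 1nM isoproterenol agonist mix for 0.5hr RT. Homogeneous time-resolved fluorescence cAMP detection after 1hr, expressed as 665/615 nm ratio.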

[18] = biological target: D(2) dopamine receptor (Homo sapiens) (UniProt P14416); test: Dopamine D2 receptor (DRD2) small molecule agonists, cell-based qHTS assay (AID 1963594); also: nearly all actives have a fitted effect of over 35% in size
D(2) dopamine receptor (Homo sapiens), sequence (P14416 whole entry, looked up): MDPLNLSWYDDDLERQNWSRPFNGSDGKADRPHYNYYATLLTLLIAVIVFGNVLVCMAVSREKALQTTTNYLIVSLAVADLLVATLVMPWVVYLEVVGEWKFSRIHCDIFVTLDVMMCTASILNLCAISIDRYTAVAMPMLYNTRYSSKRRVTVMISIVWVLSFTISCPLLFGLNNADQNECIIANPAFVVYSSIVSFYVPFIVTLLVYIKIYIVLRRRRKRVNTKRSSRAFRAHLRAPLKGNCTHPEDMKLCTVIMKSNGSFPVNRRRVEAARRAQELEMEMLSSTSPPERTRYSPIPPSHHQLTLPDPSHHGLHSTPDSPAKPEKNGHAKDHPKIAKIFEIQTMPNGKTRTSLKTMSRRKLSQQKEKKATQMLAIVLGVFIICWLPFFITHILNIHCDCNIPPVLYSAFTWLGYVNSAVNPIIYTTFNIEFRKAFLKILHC
Outline: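 HEK293 cells stably expressing DRD2 were cultured 24 h at 37 C, then given Ro20-1724 (0.1 mM final) and compounds for 10 min at room temperature. NKH477 (200nM) was then added for 30 min. cAMP was read by HTRF.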

[19] = biological target: D(2) dopamine receptor (Homo sapiens) (UniProt P14416); test: Dopamine D2 receptor (DRD2) small molecule antagonists, cell-based qHTS assay (AID 1963595; active = well fitted inhibition curve with a large enough effect in the signal ratio in the repeat runs, with a control signal flat; the % refers to the signal ratio)
Outline: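 Antagonist mode in DRD2-HEK293 cells: after compound addition with 0.1 mM Ro20-1724, cells received quinpirole (12 nM) and NKH477 (200 nM) for 30 min at room temperature; HTRF cAMP read after 1 h detection.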

[20] = biological target: Beta-2 adrenergic receptor (Homo sapiens) (UniProt P07550); test: Adrenergic beta2 receptor (ADRB2) small molecule agonists, cell-based qHTS assay (AID 1963593);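 also: CHO cells stably overexpressing human ADRB2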
Outline: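 CHO cells stably over-expressing ADRB2 were plated overnight at 37C, then dosed with compounds plus a stimulation mix containing 100uM IBMX and 25uM Ro-20-1724 for 0.5hr at room temperature. cAMP was measured by HTRF competition, 1hr.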

SMILES | Potency [1] | Potency [2] | Potency [3] | Potency [4] | Potency [5] | Potency [6] | Potency [7] | Potency [8] | Potency [9] | Potency [10] | Potency [11] | Potency [12] | Potency [13] | Potency [14] | Potency [15] | Potency [16] | Potency [17] | Potency [18] | Potency [19] | Potency [20]
Cc1ccc(N)cc1C | inactive | 9.77 µM (active) | inactive | inactive | inactive | inactive | inactive | inactive | inactive | inactive | inactive | inactive | inactive | inactive | inactive | inactive | inactive | inactive | inactive | –
CCCCCCCCC(=O)NCc1ccc(O)c(OC)c1 | inactive | inactive | inactive | – | – | – | inactive | inactive | inactive | – | inactive | inactive | inactive | – | inactive | inactive | inactive | inactive | – | inactive
CN(N=O)c1ccccc1 | inactive | inactive | inactive | – | – | – | – | inactive | inactive | – | inactive | inactive | inactive | inactive | – | inactive | inactive | inactive | inactive | –
C[C@@H]1O[C@@H](O[C@H]2C[C@@H](O)[C@]3(CO)[C@H]4[C@H](O)C[C@]5(C)[C@@H](C6=CC(=O)OC6)CC[C@]5(O)[C@@H]4CC[C@]3(O)C2)[C@H](O)[C@H](O)[C@H]1O | 730 nM (active) and 1.06 µM (active) | 163 nM (active) and 211 nM (active) | inactive | – | – | – | – | 112 nM (active) | 126 nM (active) | – | – | – | – | – | – | – | inactive | inactive | inactive | inactive
CC12CC1(C)C(=O)N(c1cc(Cl)cc(Cl)c1)C2=O (centres undefined) | inactive | inactive | inactive | inactive | inactive | inactive | inactive | inactive | inactive | inactive | inactive | inactive | – | inactive | inactive | inactive | inactive | inactive | inactive | inactive
CCN(CC)CCN1C(=O)CN=C(c2ccccc2F)c2cc(Cl)ccc21 | inactive | inactive | inactive | inactive | inactive | inactive | inactive | inactive | inactive | inactive | inactive | inactive | inactive | – | inactive | inactive | inactive | inactive | inactive | –
CNC(=O)CSP(=S)(OC)OC | inactive | inactive | inactive | – | – | – | inactive | inactive | inactive | – | inactive | inactive | inactive | – | inactive | inactive | inactive | – | inactive | inactive
Nc1ccccc1C(=O)OCC(O)CO (centres undefined) | inactive | inactive | inactive | – | – | inactive | inactive | inactive | inactive | inactive | inactive | inactive | inactive | inactive | inactive | inactive | inactive | inactive | inactive | inactive
Cc1[nH]c(=O)n(C(C)(C)C)c(=O)c1Cl | inactive | inactive | inactive | – | – | – | – | inactive | – | – | inactive | inactive | inactive | inactive | inactive | inactive | inactive | inactive | inactive | –
O=c1[nH]c(=O)[nH]c(=O)[nH]1 | inactive | inactive | inactive | inactive | inactive | inactive | inactive | inactive | inactive | inactive | – | inactive | inactive | inactive | inactive | inactive | – | inactive | inactive | inactive
Cc1nn(-c2cc(NS(C)(=O)=O)c(Cl)cc2Cl)c(=O)n1C(F)F | inactive | inactive | inactive | inactive | inactive | inactive | inactive | inactive | inactive | inactive | inactive | inactive | inactive | inactive | – | inactive | inactive | inactive | inactive | inactive
COC(=O)NC(=S)Nc1ccccc1NC(=S)NC(=O)OC | inactive | inactive | inactive | – | – | inactive | inactive | inactive | inactive | inactive | inactive | inactive | inactive | inactive | inactive | inactive | inactive | inactive | inactive | inactive
CC(C)NC(=O)N1CC(=O)N(c2cc(Cl)cc(Cl)c2)C1=O | inactive | inactive | inactive | inactive | inactive | inactive | inactive | inactive | inactive | inactive | inactive | inactive | inactive | inactive | – | inactive | inactive | inactive | inactive | inactive
O=C(O)Cc1ccccc1 | inactive | inactive | inactive | – | – | – | inactive | – | – | – | inactive | inactive | 266 nM (active) and inactive | inactive | inactive | inactive | inactive | inactive | inactive | –
c1ccc2c(c1)CCCC2 | inactive | inactive | inactive | inactive | inactive | inactive | inactive | inactive | inactive | inactive | inactive | inactive | inactive | inactive | inactive | inactive | inactive | inactive | inactive | –
N#Cc1ccccc1N | inactive | inactive | inactive | inactive | inactive | inactive | inactive | inactive | inactive | inactive | inactive | – | inactive | inactive | inactive | inactive | inactive | inactive | inactive | –
O=NN1CCCCCCC1 | inactive | inactive | inactive | inactive | inactive | inactive | inactive | inactive | inactive | inactive | inactive | inactive | inactive | – | inactive | – | inactive | inactive | inactive | inactive
